Compounds without any hit were thinned out: in the full panel of roughly 79,000, 15% have a hit. Rule as the data show it: active = growth inhibition above about 70%; inactive = the rest.
How the values were obtained:
[1] = NCI Yeast Anticancer Drug Screen. Data for the rad50 strain (AID 155);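 also: 0% = growth of vehicle-only cultures of the same strain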; details: S. cerevisiae rad50 strain growth inhibition, stronger effect = higher value; at 50.0 µM unless noted
Outline: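 Compounds were tested on a yeast strain with an engineered DNA damage repair alteration; the reported value is growth inhibition normalised to vehicle treatment.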

[2] = NCI Yeast Anticancer Drug Screen. Data for the mec2-1 strain (AID 157); details: S. cerevisiae mec2-1 strain, stronger effect = higher value; at 50.0 µM unless noted
Outline: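 Mutant yeast (mec2-1) grown with compound; growth inhibition relative to vehicle control reported.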

[3] = NCI Yeast Anticancer Drug Screen. Data for the sgs1 mgt1 strain (AID 161);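 also: 0% = growth of cultures given vehicle only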; details: S. cerevisiae sgs1 mgt1 strain, stronger effect = higher value; at 50.0 µM unless noted
Outline: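 Yeast cells carrying a defined DNA-repair defect were exposed to test compounds. Growth inhibition was measured relative to vehicle-treated controls.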

[4] = NCI Yeast Anticancer Drug Screen. Data for the cln2 rad14 strain (AID 165);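 also: 0% = growth equal to vehicle treated cultures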; details: S. cerevisiae cln2 rad14 strain, stronger effect = higher value; at 50.0 µM unless noted
Outline: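 Readout is yeast growth inhibition versus vehicle-treated controls, using a strain with cln2 and rad14 alterations exposed to compound.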

[5] = NCI Yeast Anticancer Drug Screen. Data for the bub3 strain (AID 167); details: S. cerevisiae bub3 mutant strain, stronger effect = higher value; at 50.0 µM unless noted
Outline: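 Growth of a checkpoint-deficient yeast mutant is measured after compound exposure. Values represent inhibition relative to vehicle.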

[6] = NCI Yeast Anticancer Drug Screen. Data for the mlh1 rad18 strain (AID 175); details: S. cerevisiae mlh1 rad18 strain growth inhibition, stronger effect = higher value; at 50.0 µM unless noted
Outline: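 Genetically defined yeast (DNA repair-deficient) exposed to compounds; growth inhibition determined relative to vehicle.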

Measured: growth inhibition

Cc1cc(Cl)ccc1NC(=O)C(=O)Cc1ccc([N+](=O)[O-])c([N+](=O)[O-])c1CC(=O)C(=O)Nc1ccc(Cl)cc1C
inactive: [1] -10.6% | [2] -30.4% | [3] -13.6% | [4] -7.8% | [5] 18.6% | [6] 7%

OCC1OC(OC2C(CO)OC(O)C(O)C2O)C(O)C(O)C1O (stereo not given)
inactive: [1] 19.1% | [2] 14.9% | [3] 13.9% | [4] 13.3% | [5] 20.1% | [6] 13.7%

COc1ccc(C(=O)C(CN(C)C)CN(C)C)c(OC)c1
inactive: [1] 30.6% | [2] 30.8% | [3] 57% | [4] 32.9% | [5] 30.8% | [6] 64.2%

CC/C(CC(=O)CCC(=O)Nc1c(C)cccc1C)=N\NC(=O)NN
inactive: [1] -19.4% | [2] -22% | [3] -4.15% | [4] 24.6% | [5] 3% | [6] -8.5%

CCC(CN)C(F)(F)C(F)(F)C(F)(F)F (stereo not given)
inactive: [1] 4.65% | [2] -12.2% | [3] -5.45% | [4] 2.7% | [5] 8.3% | [6] 6.05%

CC1=C2CC3=C(C)C(=O)O[C@H]3C[C@@H](C)[C@@H]2CC1
inactive: [1] 15.2% | [2] 9.9% | [3] 26% | [4] 1.15% | [5] 33.8% | [6] 2.45%

Cn1ccn(C2CCCCC2)c1=O
inactive: [1] 3.35% | [2] 5.1% | [3] -0.25% | [4] -12.3% | [5] 35% | [6] 7.95%

C(/C=C/c1ccccc1)=Nc1ccc(SSc2ccc(N=C/C=C/c3ccccc3)cc2)cc1
inactive: [1] 38.2% | [2] 6.25% | [3] 4.65% | [4] -13% | [5] -3.05% | [6] 27.9%

NC1CCC(C2CCC(N)CC2)CC1 (stereo not given)
inactive: [1] 17.1% | [2] 20.6% | [3] 3.7% | [4] -53% | [5] -6.45% | [6] -13.7%

CCCCCCC(=O)C/C(=N/NC(N)=S)C(=O)NC1C2CC3CC(C2)CC1C3 (stereo not given)
inactive: [1] -14.8% | [2] -19.2% | [3] -48.7% | [4] 29.4% | [5] -2.3% | [6] -34.5%

NC1N=Nc2ccccc21 (stereo not given)
inactive: [1] 0.05% | [2] -5.95% | [3] 13.3% | [4] 4.3% | [5] -1.6% | [6] 41.3%

O=C1CCCCC(=O)Nc2ccccc2N1
inactive: [1] -22.2% | [2] -15.8% | [3] -6.85% | [4] 0.9% | [5] -4.9% | [6] -20.8%

COC(=O)[C@@H]1O[C@H]1c1ccccn1
inactive: [1] 7.9% | [2] 1.1% | [3] -7.95% | [4] -5.75% | [5] 8.95% | [6] 0.1%

C#CC(C)(O)CCC(C)C (stereo not given)
inactive: [1] -10% | [2] -16.1% | [3] -3.3% | [4] 14.5% | [5] 10.8% | [6] -16.9%

COc1cc(N=C=S)ccc1NC(=O)c1cc(Br)cc(Br)c1O
inactive: [1] 55.9% | [2] 39.4% | [3] 46.6% | [4] 31.2% | [5] 1.15% | [6] 45%

Cc1cccc(C)c1NC(=S)N/C=C(\C#N)C(N)=O
inactive: [1] -53.2% | [2] -72.2% | [3] -25% | [4] -21.6% | [5] -8.65% | [6] -49.4%

N#CCSc1ncnc2nc[nH]c12
inactive: [1] 4.25% | [2] 1.65% | [3] -5.95% | [4] 5.6% | [5] 4.8% | [6] 0.15%

O=C(O)CCCC1CCC(=O)CC1
inactive: [1] -0.4% | [2] -7.55% | [3] -8.1% | [4] -24.4% | [5] 0.5% | [6] 3.35%

COc1ccc(C2=C(Cl)c3cc(OC)c(OC)cc3C2Cl)cc1 (stereo not given)
inactive: [1] 14.8% | [2] 22.6% | [3] 21.2% | [4] 11.8% | [5] -0.45% | [6] -41.6%

COC(=O)c1ccc(Oc2nc3ccc(C(F)(F)F)cc3nc2-c2ccccc2)cc1
inactive: [1] -11.9% | [2] -31.9% | [3] 14.3% | [4] -34.1% | [5] -23.8% | [6] -19.1%
